# Results taken from PubChem BioAssay (EPA / NIEHS).
# Inconclusive results are not listed. Calls of active or inactive are those of the source. Rule for the calls, unless noted: active = hit-call score of the fitted dose curve at least 0.9, where 1 is the maximum; inactive = score below 0.9.
# Key:
# [1] = CCTE_Shafer_MEA_dev_per_network_spike_spike_number_mean: CCTE's Neural Network Formation Assay for Mean Number of Spikes in a Network Spike, Shafer Lab (AID 2284053)
# Summary of the method: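 Continuous twelve-day exposure of developing rat cortical networks grown over 16 microelectrodes per well; spontaneous firing is captured at four time points, and the per-network-spike spike number is integrated over development by trapezoidal AUC.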
# [2] = CCTE_Shafer_MEA_dev_per_network_spike_spike_percent: CCTE's Neural Network Formation Assay for Percent of Spikes in a Network Spike, Shafer Lab (AID 2284054)
# Summary of the method: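 Developing networks of rat cortical neurons are dosed at day 0 and recorded extracellularly four times up to day 12. The endpoint is the area under the curve of percent spikes in network spikes, fitted in the negative direction relative to DMSO.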
# [3] = CCTE_Shafer_MEA_acute_AB: CCTE's Alamar Blue Assay for Cytotoxicity in the Neural Acute Assay, Shafer Lab (AID 2284069; active = hit-call score of the fitted dose curve at least 0.9, where 1 is the maximum;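 note: active compounds lower the viability signal compared with DMSO wells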)
# Summary of the method: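 Metabolic activity in chemically exposed rat cortical neurons (MEA cultures, day 13/15 post-plating) measured via CellTiter Blue resazurin reduction, 544/590 nm fluorescence; fitted relative to DMSO, with signal loss indicating reduced viability.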
# [4] = CCTE_Shafer_MEA_dev_mutual_information_norm: CCTE's Neural Network Formation Assay for Mutual Information Normalization, Shafer Lab (AID 2284091)
# Summary of the method: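 Exposure of primary rat cortical neurons began at plating and ran to DIV 12, with full media and treatment renewal after DIV 5 and 9 recordings. Mutual information AUC (DIV 5–12) was analysed for loss versus DMSO.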
# [5] = CCTE_Shafer_MEA_dev_correlation_coefficient_mean: CCTE's Neural Network Formation Assay for Mean Correlation Coefficient, Shafer Lab (AID 2284093);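 for AC50: well mean pairwise spike train correlation integrated as AUC over recording days 5 to 12; potency fitted for loss of correlation relative to DMSO vehicle wells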
# Summary of the method: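 Read-out: well-mean correlation coefficient of spike trains between electrode pairs, collapsed over four recording days as trapezoidal area-under-the-curve. Developing rat cortical neuron networks grown on MEAs received test chemical continuously from plating.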
# [6] = CCTE_Mundy_HCI_Cortical_Synap_Neur_Matur_NeuriteSpotCountPerNeuriteLength: CCTE's Synaptogenesis and Neurite Maturation Assay in rat cortical cells for Neurite Spot Count per Neurite Length, Mundy Lab (AID 2284210)
# Summary of the method: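 Neurite-associated synapse density (synaptophysin puncta per unit neurite length) is measured by fluorescence high-content imaging in rat cortical cultures treated from DIV 7 and fixed at DIV 12, with DMSO as negative control.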
# [7] = CCTE_Mundy_HCI_Cortical_Synap_Neur_Matur_BPCount: CCTE's Synaptogenesis and Neurite Maturation Assay in rat cortical cells for Branch Point Count, Mundy Lab (AID 2284211)
# Summary of the method: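 HCI read-out of branch points from MAP2/synaptophysin/Hoechst immunofluorescence; rat cortical cultures, AraC DIV 5, dosing DIV 7, fixed DIV 12; fit in positive direction vs DMSO baseline.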
# [8] = CCTE_Mundy_HCI_Cortical_NOG_NeuriteCount: CCTE's Neurite Outgrowth Assay in rat cortical cells for Neurite Count, Mundy Lab (AID 2284212);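 note: cells fixed about two days after chemical exposure began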
# Summary of the method: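 Rat cortical primary cells; compound added 2 h post-plating, 1/10 dilution of working solution. Anti-betaIII-tubulin/AF488 ICC; ArrayScan neurite count vs DMSO.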
# [9] = CCTE_Mundy_HCI_Cortical_NOG_NeuriteLength: CCTE's Neurite Outgrowth Assay in rat cortical cells for Neurite Length, Mundy Lab (AID 2284213)
# Summary of the method: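 First, rat primary cortical cells were plated and, 2 h later, given test chemical as a 1/10 dilution. Finally, βIII-tubulin immunostaining enabled automated imaging of neurite length.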
# [10] = CCTE_Mundy_HCI_Cortical_Synap_Neur_Matur_NeuriteLength: CCTE's Synaptogenesis and Neurite Maturation Assay in rat cortical cells for Neurite Length, Mundy Lab (AID 2284214)
# Summary of the method: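 Neurite length quantified by automated high-content imaging of MAP2, synaptophysin and Hoechst staining. Rat cortical cells received chemical from DIV 7 to DIV 12 […], glial growth arrested by AraC at DIV 5; DMSO baseline.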
# [11] = CCTE_Mundy_HCI_Cortical_Synap_Neur_Matur_NeuriteSpotCountPerNeuron: CCTE's Synaptogenesis and Neurite Maturation Assay in rat cortical cells for Neurite Spot Count per Neuron Count, Mundy Lab (AID 2284215)
# Summary of the method: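 Rat primary cortical cells received AraC at DIV 5, then chemicals with a media change at DIV 7, and were fixed at DIV 12. Synaptophysin puncta on MAP2-stained neurites per neuron were counted by high-content imaging, fitted relative to DMSO.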
# [12] = CCTE_Mundy_HCI_Cortical_Synap_Neur_Matur_SynapseCount: CCTE's Synaptogenesis and Neurite Maturation Assay in rat cortical cells for Synapse Count, Mundy Lab (AID 2284218)
# Summary of the method: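 High-content imaging of synaptophysin puncta per MAP2-positive neuron (Hoechst nuclei) in rat cortical cells exposed DIV 7–12 after glial arrest with AraC at DIV 5; decrease relative to DMSO scored.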
# [13] = test system: DIO3 (gene 1735); test: CCTE_GLTED_hDIO3: CCTE's human Deiodinase 3 (DIO3) Inhibition Assay, Great Lakes Toxicology and Ecology Division (GLTED) Lab (AID 2284055; active = hit-call score of the fitted dose curve at least 0.9, where 1 is the maximum;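 note: potency is for inhibition seen as loss of released iodide signal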)
# Summary of the method: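 Inhibition is read as reduced iodide release, measured spectrophotometrically by the Sandell-Kolthoff cerium/arsenic reaction. Adenovirus-expressed human DIO3 enzyme is exposed to chemical for 3 h, n=3 plates. Iodinated chemicals, nitrite, iron or thiocyanate may interfere.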
# [14] = CCTE_Shafer_MEA_acute_LDH: CCTE's Lactate Dehydrogenase Assay for Cytotoxicity in the Neural Acute Assay, Shafer Lab (AID 2284086; active = hit-call score of the fitted dose curve at least 0.9, where 1 is the maximum;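 note: active means LDH release rises above DMSO vehicle level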)
# Summary of the method: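 LDH released during 40 min compound exposure of primary rat cortical cultures, quantified by absorbance at 490 nm in collected medium. Fitting direction positive versus DMSO vehicle.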
# [15] = CCTE_Shafer_MEA_dev_LDH: CCTE's Lactate Dehydrogenase Assay for Cytotoxicity in the Neural Network Formation Assay, Shafer Lab (AID 2284068; active = hit-call score of the fitted dose curve at least 0.9, where 1 is the maximum;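 note: exposure for twelve days from plating with re-dosing on DIV 5 and 9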)
# Summary of the method: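 Cytotoxicity companion to network-formation recordings: rat cortical neurons received compound over 12 days of development, re-dosed at DIV 5 and 9 feeds. Viability was inferred from LDH enzyme activity relative to DMSO.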
# [16] = TAMU_PeakParms_SingleDonor1434_Chronotropy: Texas A&M University (TAMU) 1.5-hr Human Induced Pluripotent Stem Cell (iPSC)-derived Cardiomyocytes Calcium (Ca+2) Flux Assay for Cardiotoxicity: Chronotropy (changes in peak frequency) (AID 2284217); details: actives raise or lower the signal
# Summary of the method: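 Beat frequency of single-donor iPSC cardiomyocytes was recorded through a calcium-sensitive dye 1.5 hours after exposure to four concentrations up to 100 uM. An EC05 point of departure was derived.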
# [17] = CCTE_Shafer_MEA_dev_AB: CCTE's Alamar Blue Assay for Cytotoxicity in the Neural Network Formation Assay, Shafer Lab (AID 2284083; active = hit-call score of the fitted dose curve at least 0.9, where 1 is the maximum;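 note: twelve days of exposure from plating with re-dosing on DIV 5 and 9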)
# Summary of the method: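 Fluorescent resazurin reduction serves as the viability read-out, with DMSO as negative control and baseline. Cells were primary rat cortical neurons grown on MEA plates and dosed from day 0 to day 12, treatment renewed on DIV 5 and 9.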
smiles,measurement,setting,value
Cn1c(=O)c2c(ncn2C)n(C)c1=O,outcome,[1],inactive
same,outcome,[2],inactive
same,outcome,[3],inactive
same,outcome,[4],inactive
same,outcome,[5],inactive
same,outcome,[6],inactive
same,outcome,[7],inactive
same,outcome,[8],inactive
same,outcome,[9],inactive
same,outcome,[10],inactive
same,outcome,[11],inactive
same,outcome,[12],inactive
Clc1nc(Cl)c(Cl)c(Cl)c1Cl,AC50,[13],0.92 µM (active)
Cn1cnc([N+](=O)[O-])c1Sc1ncnc2nc[nH]c12,outcome,[14],inactive
CCOC(=O)c1ccc(C2CCC(NC[C@H](O)COc3ccc(O)c(NS(C)(=O)=O)c3)CC2)cc1 (stereo not given in full),AC50,[13],126 µM (active)
same,outcome,[3],inactive
same,outcome,[14],inactive
O=C(OC[C@H]1O[C@@H](OC(=O)c2cc(O)c(O)c(OC(=O)c3cc(O)c(O)c(O)c3)c2)[C@H](OC(=O)c2cc(O)c(O)c(OC(=O)c3cc(O)c(O)c(O)c3)c2)[C@@H](OC(=O)c2cc(O)c(O)c(OC(=O)c3cc(O)c(O)c(O)c3)c2)[C@@H]1OC(=O)c1cc(O)c(O)c(OC(=O)c2cc(O)c(O)c(O)c2)c1)c1cc(O)c(O)c(OC(=O)c2cc(O)c(O)c(O)c2)c1,AC50,[13],14.8 µM (active)
O=C1CCC(N2C(=O)c3ccccc3C2=O)C(=O)N1 (stereo not given),outcome,[1],inactive
same,outcome,[2],inactive
same,outcome,[15],inactive
same,outcome,[4],inactive
same,outcome,[5],inactive
same,outcome,[6],inactive
same,outcome,[7],inactive
same,outcome,[8],inactive
same,outcome,[10],inactive
same,outcome,[11],inactive
same,outcome,[16],inactive
same,outcome,[12],inactive
COc1cccc(-c2ccc(/C=C\CN3CCCCCC3)cc2Cl)c1,AC50,[13],32.8 µM (active)
same,outcome,[14],inactive
CCC(C)(C)C(=O)O[C@H]1C[C@@H](C)C=C2C=C[C@H](C)[C@H](CC[C@@H]3C[C@@H](O)CC(=O)O3)[C@H]21,AC50,[1],1.1 µM (active)
same,AC50,[2],0.844 µM (active)
same,AC50,[13],97.8 µM (active)
same,AC50,[15],0.368 µM (active)
same,AC50,[17],1.75 µM (active)
same,outcome,[14],inactive
same,outcome,[4],inactive
same,AC50,[5],1.51 µM (active)
CCOc1cccc(-n2cc(C(=O)N3CCN(c4cc(C(=O)O)c5ccccc5c4)CC3)nc2-c2ccc(C)cc2)c1,AC50,[13],140 µM (active)
NC(=O)NO,outcome,[1],inactive
same,outcome,[2],inactive
same,outcome,[4],inactive
same,outcome,[5],inactive
same,outcome,[6],inactive
same,outcome,[7],inactive
same,outcome,[8],inactive
same,outcome,[9],inactive
same,outcome,[10],inactive
same,outcome,[11],inactive
same,outcome,[16],inactive
same,outcome,[12],inactive
COc1ccc2sc(C(=O)Nc3nnn[nH]3)c(OC(C)C)c2c1,outcome,[3],inactive
same,outcome,[14],inactive
O=C(O)CCN(C1(C(=O)NO)CCCC1)S(=O)(=O)c1ccc(Oc2ccc(F)cc2)cc1,outcome,[3],inactive
same,outcome,[14],inactive
CCCCCCCCCCCCc1ccccc1,outcome,[3],inactive
same,outcome,[14],inactive
On1ccccc1=S,outcome,[3],inactive
same,outcome,[14],inactive
CCCCCCc1ccc(O)cc1O,outcome,[14],inactive
same,outcome,[16],inactive
O=C(O)c1cc(N=Nc2ccc(S(=O)(=O)Nc3ccccn3)cc2)ccc1O,outcome,[3],inactive
same,outcome,[14],inactive
